Laboratory results as given in PubChem BioAssay (EPA / NIEHS).
Values joined by “and” are separate entries in the source; they are usually repeats but may differ in a detail not shown here. Identical values can stand only once. A structure can be active in one record and inactive in another. Active and inactive are the calls of the source. The calls were made as follows: active = hit-call score of the fitted dose curve at least 0.9, where 1 is the maximum; inactive = score below 0.9.

Read-out: CD69, CD69 (gene 969)
Assay: BSK_LPS_CD69: BioMAP Diversity Plus: LPS Assay for CD69 Biomarker Activity (AID 2284303)
Conditions: primary human HUVEC with PBMC
Experimental: BSK_LPS is a cell-based, multiplexed-readout assay that uses umbilical vein endothelium and peripheral blood mononuclear cells, a human vascular primary cell co-culture, with measurements taken at 24 hours after chemical dosing in a 96-well plate.BSK_LPS_CD69 is an assay component measured in the BSK_LPS assay. It measures CD69 antibody related to regulation of gene expression using ELISA technology.Data from the assay component BSK_LPS_CD69 was analyzed at the endpoint, BSK_LPS_CD69, in the positive analysis fitting direction relative to DMSO as the negative control and baseline of activity. Using a type of binding reporter, gain or loss-of-signal activity can be used to understand protein changes. To generalize the intended target to other relatable targets, this assay endpoint is annotated to the 'cytokine' intended target family, where the subfamily is 'inflammatory factor'.
The levels of cell surface (or secreted, indicated by the prefix "s") biomarker endpoints were measured by ELISA. Overt cytotoxicity to cells in confluent adherent cultures (all systems other than the BT system) was assessed by measuring total protein levels using sulforhodamine B (SRB) staining in parallel cultures at the time of biomarker measurements, indicated as SRB endpoints. For proliferation assays for adherent cell types, individual cell types are cultured at sub-confluence and relative cell numbers quantified by SRB staining at time points optimized for each system (48 h: 3C and CASM3C systems; 72 h: BT and HDF3CGF systems; 96 h: SAg system). SRB was performed by staining cells with 0.1% SRB after fixation with 10% TCA and reading wells at 560 nm.Viability and proliferation of PBMC (T cells) was quantified by Alamar Blue reduction for the SAg and BT systems. For PBMC viability (referred to as PBMC Cytotoxicity within the assay endpoint names), cells were plated (75,000/well in a 96-well plate) and then chemical samples added for 1 h before addition of activators, SEB and TSST-1 (20 ng/mL final concentration each). Cells were incubated for 90 h. Then, Alamar Blue (20 uL/well) (Invitrogen, Cat DAL1100) was added for 6 h, and the plates were read with a fluorescence microplate reader at 546/580 nm (excitation/emission). For PBMC proliferation, cells were plated and activated as above but incubated for only 16 h prior to addition of Alamar Blue. Plates were read after 6 h.

| Compound | outcome | AC50 |
| --- | --- | --- |
| COC(F)(C(F)F)C(F)(F)F (stereo not given) | inactive | – |
| NCC(F)(F)C(F)(F)C(F)(F)C(F)(F)C(F)(F)C(F)(F)F | inactive | – |
| OCC(F)(F)C(F)(F)C(F)(F)CO | inactive | – |
| C[Si](Cl)(Cl)CCC(F)(F)C(F)(F)C(F)(F)C(F)(F)C(F)(F)C(F)(F)F | inactive | – |
| NS(=O)(=O)C(F)(F)C(F)(F)C(F)(F)C(F)(F)C(F)(F)C(F)(F)F | – | 26 µM (active) and 22.3 µM (active) |
| O=C(O)CCC(F)(F)C(F)(F)C(F)(F)F | inactive | – |
| OCC(F)(F)C(F)(F)C(F)(F)C(F)(F)C(F)(F)C(F)(F)C(F)(F)C(F)(F)CO | inactive | – |
| O=C(O)C(F)(F)C(F)(F)C(F)(F)OC(F)(F)F | inactive | – |
| O=C(O)CCC(F)(F)C(F)(F)C(F)(F)C(F)(F)C(F)(F)C(F)(F)C(F)(F)F | inactive | – |
| C=CC(=O)OCCC(F)(F)C(F)(F)C(F)(F)C(F)(F)F | inactive | – |
| CCN(CCO)S(=O)(=O)C(F)(F)C(F)(F)C(F)(F)C(F)(F)C(F)(F)C(F)(F)C(F)(F)C(F)(F)F | – | 8.1 µM (active) and 7.79 µM (active) |
| NC(=O)C(F)(F)C(F)(F)C(F)(F)C(F)F | inactive | – |
| NCC(F)(F)C(F)(F)C(F)(F)C(F)(F)C(F)(F)C(F)(F)C(F)(F)C(F)(F)F | inactive | – |
| O=S(=O)(O)CCC(F)(F)C(F)(F)C(F)(F)C(F)(F)C(F)(F)C(F)(F)C(F)(F)C(F)(F)F | inactive | – |
| C=CC(=O)OCC(F)(F)C(F)(F)C(F)(F)C(F)(F)C(F)(F)C(F)(F)C(F)(F)C(F)F | inactive | 23.2 µM (active) |
| OCC(O)CC(F)(F)C(F)(F)C(F)(F)C(F)(F)C(F)(F)C(F)(F)C(F)(F)C(F)(F)F (stereo not given) | inactive | – |
| OC(O)C(F)(F)C(F)(F)F | inactive | – |
| OCC(O)CC(F)(F)C(F)(F)C(F)(F)C(F)(F)F (stereo not given) | inactive | 0.22 µM (active) |
| CCN=C1C=CC(=C(c2ccc(N(CC)CC)cc2)c2ccc(N(CC)CC)cc2)c2ccccc21 | – | 1.16 µM (active) and 1.01 µM (active) |

| Compound | outcome | AC50 |
| --- | --- | --- |
| C=C(C)C(=O)OCC(F)(F)C(F)(F)C(F)(F)C(F)F | inactive | – |
| NC(=O)C(F)(F)C(F)(F)C(F)(F)C(F)(F)C(N)=O | inactive | – |
| NC(=O)C(F)(F)C(F)(F)C(F)(F)F | inactive | – |
| NC(O)(C(F)(F)F)C(F)(F)F | inactive | 1.45 µM (active) |
| O=C(O)C(F)(F)C(F)(F)C(F)(F)OC(F)(C(F)(F)F)C(F)(F)F | inactive | – |
| O=C(Cl)C(F)(F)C(F)(F)C(F)(F)C(F)(F)C(F)(F)C(F)(F)F | inactive | – |
| O=C(O)C(F)(F)C(F)(F)C(F)(F)C(=O)O | inactive | – |
| NC(=O)C(F)(F)C(F)(F)C(F)(F)C(F)(F)C(F)(F)C(F)(F)C(F)(F)F | inactive | – |
| O=C(O)C(F)(F)C(F)(F)C(F)(F)C(F)(F)C(F)(F)C(F)(F)C(F)F | inactive | – |
| CNS(=O)(=O)C(F)(F)C(F)(F)C(F)(F)C(F)(F)C(F)(F)C(F)(F)C(F)(F)C(F)(F)F | inactive | – |
| O=S(=O)(OCC(F)(F)F)C(F)(F)C(F)(F)C(F)(F)C(F)(F)F | – | 30 µM (active) and 890 nM (active) |
| FC(F)(F)C(F)(F)C(F)(F)C(F)(F)C(F)(F)C(F)(F)CC[Si](Cl)(Cl)Cl | inactive | – |
| FC(F)(F)C(F)(F)C(F)(F)C(F)(F)C(F)(F)C(F)(F)C(F)(F)CCI | inactive | – |
| O=C(Cl)C(F)(F)C(F)(F)C(F)(F)C(F)(F)C(F)(F)C(F)(F)C(F)(F)F | inactive | – |
| CO[Si](C)(CCC(F)(F)C(F)(F)C(F)(F)C(F)(F)C(F)(F)C(F)(F)F)OC | inactive | – |
| OCC(F)(F)C(F)(F)C(F)(F)C(F)(F)C(F)(F)C(F)(F)CO | inactive | – |
| O=S(=O)(Cl)C(F)(F)C(F)(F)C(F)(F)C(F)(F)C(F)(F)C(F)(F)C(F)(F)C(F)(F)F | inactive | – |
| FC(F)(F)C(F)(F)C(F)(F)CC1CO1 (stereo not given) | inactive | – |
